# Screens from PubChem.
# A selection: hits, their analogues and other compounds. The true share with any hit is near 3.7%.
# Nrf2 inh: inhibitors of Nrf2 signaling; A549 ARE-Fluc reporter, luciferase luminescence, 18-24 h; Potency, µM (top dose mostly 46 µM), for inactives: top-dose activity change, negative = inhibition, most hits filed as inhibitors; 2.1% of 360,000 active; AID 504444; also: % is scaled to controls: 0 for no effect and ±100 for the full control effect; nearly all actives have a fitted effect of over 60% in size
#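 In this cell-based qHTS, ARE-driven firefly luciferase in A549 cells reports Nrf2 activity; the luminescent signal after BugLite lysis is the measured value, with a prior CellTiter-Fluor read for cell health.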
# ELG1 repair inh: ELG1-dependent DNA repair inhibition. 2.3% of 330,000 active. HEK293T ELG1-luciferase reporter, luminescence, 16 h; DNA damage induced by 5-fluorouridine. Potency, µM (top dose mostly 46.1 µM), without a hit: at the top dose activity change, negative = inhibition, hits mostly inhibitors. AID 504467; also: % is scaled to controls: 0 for no effect and ±100 for the full control effect; nearly all actives have a fitted effect of over 55% in size
#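 DMSO vehicle served as the neutral condition. Each well held 2,000 cells given 5-fluorouridine plus compound; after 16 hr at 37 °C/5% CO2, ONE-Glo was added and luciferase measured 30 min later.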
# Nrf2 activator: activators of Nrf2 (ARE) signaling. Potency, µM (doses to about 46.1 µM), for inactives: at the highest dose activation, hits mostly activators. AREc32 ARE-luciferase reporter (MCF7-derived line), luminescence, 24 h. 0.31% of 410,000 active; also: % of control where 0% means no effect; nearly all actives have a fitted effect of over 65% in size
#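 AREc32 cells carrying an ARE-driven firefly luciferase, 1000 cells/well in OPTI-MEM with 5% FBS, dosed after overnight attachment and incubated 24 hr at 37 deg C. Steady-Glo luminescence read after 30 min at RT.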
# A549 viability: A549 cytotoxicity, counter-screen for Nrf2 inhibitors; 0.16% of 390,000 active; Potency, µM (series often up to 46 µM), without a hit: at the highest dose activity change, negative = cytotoxicity, most hits filed as inhibitors; A549 ARE-Fluc cells, CellTiter-Fluor viability, 18-24 h; also: % is scaled to controls: 0 for no effect and ±100 for the full control effect
#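 A549 ARE-Fluc cells in 5% FBS OPTI-MEM, 5000 cells/well, rested 2 h then exposed to compounds in concentration-response for 18-24 h at 37 °C. Viability by CellTiter-Fluor fluorescence (Ex 405/Em 525) after 30 min; luciferase luminescence (BugLite, 15 min, RT) read afterwards.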
# Numbers without * were called inactive; ? = inconclusive; · = not tested or not shown. Calls follow the shape of the dose curve; as a rule, active = well fitted curve in the direction sought with a large enough effect; inconclusive = small, poorly fitted or top-dose-only effect, or another doubt; inactive = no such curve, though single readings can be large; an effect the other way counts as inactive or inconclusive. Potency is read from the fitted curve at half-maximal effect.
SMILES,Nrf2 inh,ELG1 repair inh,Nrf2 activator,A549 viability
Cc1cccc(/C=C/c2onc(C)c2[N+](=O)[O-])n1,15µM*,·,21%,18µM*
Cc1ccc(NNC(=O)C(O)(c2cccc(C(F)(F)F)c2)c2cccc(C(F)(F)F)c2)cc1,23µM*,18µM*,3%,?
O=C1Cc2cc(S(=O)(=O)N3CCN(c4cccc(Cl)c4)CC3)ccc2N1,?,0%,3%,20%
CCN1C(=O)S/C(=C/c2ccc(Sc3nc4ccccc4[nH]3)o2)C1=O,21µM*,12µM*,8%,-8%
CCCCC(=O)NC(=S)NNC(=O)c1ccc(Cl)cc1Cl,?,?,-1%,0%
O=C(/C=C/Nc1ccc(F)c(F)c1)c1cccs1,?,?,8.9µM*,0%
COc1ccc(C2CC(=O)c3c(C)nc(N4CCN(Cc5ccccc5)CC4)nc3C2)cc1OC (stereo not drawn),18µM*,?,0%,·
COc1ccc(Cl)cc1NC(=O)CN(C)CC(=O)Nc1c(C)n(C)n(-c2ccccc2)c1=O,0%,18µM*,1%,-7%
O=C(O)c1ccc(NC(=S)Nc2ccc(S(=O)(=O)Nc3ccccn3)cc2)cc1,?,·,0%,6%
Oc1ccccc1-c1nc(NC2CCCC2)c2ccccc2n1,-16%,?,4%,-6%
C/C(=N\NC(=O)c1nnn(-c2nonc2N)c1CN1CCCCC1)c1ccccc1O,?,18µM*,-1%,2%
Cc1ccc(C2C3CSCC=C3C(C#N)=C(N)C2(C#N)C#N)cc1 (stereo not drawn),15µM*,-5%,?,?
Cc1ccc(C(C(=O)Nc2ccc3c(c2)OCO3)N(C)C(=O)Cc2c[nH]c3ccccc23)cc1 (stereo not drawn),23µM*,-30%,0%,?
Cc1ccc(-c2ccc(/C=N\NC(=O)c3cc4c(ccc5ccccc54)o3)o2)cc1[N+](=O)[O-],23µM*,?,0%,?
Cc1ccc(C(=O)Nc2ccc(N3CCN(C(=O)c4ccco4)CC3)cc2)c(Cl)c1,?,18µM*,0%,-1%
O=c1[nH]cc(S(=O)(=O)N2CCN(c3ccc(F)cc3)CC2)c(=O)[nH]1,·,·,-1%,·
Cc1ccc(-c2nn3c(C)nnc3s2)cc1NC(=O)c1ccc(Br)o1,?,-2%,5%,-14%
O=C(O)CC(c1ccccc1)N1C(=O)c2cccc([N+](=O)[O-])c2C1=O (stereo not drawn),3%,0%,0%,2%
COc1ccc(N2CCN(C(=O)c3c(C)oc4ncnc(N5CCCCC5)c34)CC2)cc1,-20%,·,0%,6%
CCn1cnc2c([N+](=O)[O-])c(NS(=O)(=O)c3ccc(C)cc3)ccc21,9%,2%,0%,-7%
C#CC[N+](CC)(CC)CC#Cc1cccc(Cl)c1,10µM*,-3%,0%,-17%
O=C(Nc1cccc(-c2cnc3ccccc3n2)c1)c1ccccc1,·,11%,0%,-1%
COc1ccc(OC)c(CN2CCN(C(=O)c3cc(S(=O)(=O)Nc4ccccc4OC)ccc3C)CC2)c1,?,23µM*,5%,-4%
CCn1c(=O)c(C(=O)NNS(=O)(=O)c2ccc(C)cc2)c(O)c2ccccc21,15µM*,9%,3%,-28%
CCOC(=O)C1(CCOc2ccccc2)CCN(Cc2ccccc2O)CC1,8%,·,4%,3%
SMILES,Nrf2 inh,ELG1 repair inh,Nrf2 activator,A549 viability
CN(C(=O)c1cc2c(=O)n3ccccc3nc2n1C)C1CCCCC1,25%,?,-1%,13%
Cc1ccc(NC(=O)OCC(F)(F)C(F)F)cc1NC(=O)OCC(F)(F)C(F)F,18µM*,-9%,2%,·
c1ccc2c(c1)c1c(c3ccccc32)CN2CCCC2C1 (stereo not drawn),-24%,·,5%,-17%
COc1ccc(-c2[nH]ncc2/C=C(\C#N)C(=O)NC2CC2)cc1,7%,18µM*,2%,-7%
O=C1N[C@@H](Cc2c[nH]c3ccccc23)COC(=O)[C@H](Cc2ccc(F)cc2)C/C=C\C[C@H]1CC(=O)N(CCO)Cc1ccccc1,26µM*,?,-3%,?
N#C/C(=N\Nc1ccc(S(=O)(=O)N2CCCCCC2)cc1)C(N)=S,?,21µM*,12%,?
C[C@@H]1C[C@H]2[C@@H]3C[C@H](F)C4=CC(=O)C=C[C@]4(C)[C@@]3(F)[C@@H](O)C[C@]2(C)[C@@]1(O)C(=O)CO,?,23%,0%,-6%
COc1cc(C(=O)O)cc(NC(=O)c2cccs2)c1OC,15%,?,0%,5%
CCC(=O)Nc1nonc1-c1nc2ccccc2n1CCC(C)C,?,23µM*,8%,-11%
CCCNC(=O)C[C@@H]1C[C@H]2c3cc(NC(=O)c4ccc5c(c4)OCO5)ccc3O[C@H]2[C@@H](CO)O1,·,·,0%,·
C[C@@H]1CCC(=O)N(CC[C@H](Oc2ccccc2)c2ccccc2)CC1,15%,-1%,0%,-4%
Cc1ccccc1OCC(=O)N/N=C/c1cccc(Oc2ccc([N+](=O)[O-])cc2[N+](=O)[O-])c1,?,?,?,-19%
Cc1ccc(S(=O)(=O)N2CCN(c3ccc(C(F)(F)F)cc3[N+](=O)[O-])CC2)cc1,16µM*,0%,1%,-20%
Cc1ccc(-n2ncc3c(SCc4cccnc4)ncnc32)c(C)c1,4.1µM*,?,3%,-20%
CCCN(c1ccc(C(C)C)cc1)S(=O)(=O)c1ccc2c(c1)n(C)c(=O)c(=O)n2C,-10%,·,-1%,-2%
CN1CCN(C(=O)c2ccc3c(c2)N(C)C(=O)/C(=C/c2cccc(Cl)c2)S3)CC1,-11%,1%,14%,2%
Cc1oc(-c2ccccc2F)nc1CS(=O)(=O)CC(=O)N1CCN(c2ccc(Cl)cc2)CC1,5.8µM*,·,0%,?
COc1ccc(-c2nnc3n2N=C(c2cc(OC)ccc2OC)CS3)c(OC)c1,10%,·,·,-3%
COc1ccc(O)c(/C=N/NC(=O)c2ccc(CSc3nc(C)cc(C)n3)cc2)c1,9.2µM*,?,4%,-13%
CC(=O)c1c(C)oc2ccc(N(C(C)=O)S(=O)(=O)c3cccc4cccnc34)cc12,18µM*,5.8µM*,0%,-14%
Cc1cccc(/C=N/Nc2nncc3ccccc23)c1,?,?,1%,-3%
O=C(NC(=S)NCCc1ccccc1)c1ccccc1,·,?,4%,7%
COC(=O)CCC(=O)c1oc2ccc(Cl)cc2c1NC(=O)CCCN1C(=O)c2ccccc2C1=O,3%,4.6µM*,0%,0%
CCCCCCc1nc2ccccc2c(=O)n1NC(=O)c1c(O)c2c(n(CC(C)C)c1=O)CCCC2,21µM*,9%,0%,?
